The values below come from PubChem BioAssay (Tox21).

Experiment [1] is described as follows: qHTS RealTime-Glo MT Cell Viability Assay in HepG2 cells - 24 hour (AID 1224867). Also: nearly all actives have a fitted effect of over 50% in size. Also: potency is read from the fitted curve at half-maximal effect. Put shortly: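 Cell number in HepG2 cultures estimated from NanoLuc luminescence generated by metabolic reduction of a prosubstrate by living cells. The homogeneous, nonlytic format allowed repeated reads at 0, 8, 16, 24, 32 and 40 h of compound exposure.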
Experiment [2] in a line: qHTS RealTime-Glo MT Cell Viability Assay in HepG2 cells - 40 hour (AID 1224870). Also: nearly all actives have a fitted effect of over 50% in size. Also: potency is read from the fitted curve at half-maximal effect. As to activity change, negative = cytotoxic: % is scaled to controls: 0 for no effect and ±100 for the full control effect. An outline of the steps: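 Real-time viability: cells seeded at 600 per well together with NanoLuc and cell-permeant prosubstrate, compounds added after 5 h incubation. Luminescence tracked at 0, 8, 16, 24, 32 and 40 h of exposure.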
(In general: In qHTS, concentration-response curves come from the screen itself.)

The nature of experiment [3]: A CellTox Green Cytotoxicity Assay to monitor cytotoxicity in HEK293 cells - 40 hour (AID 1224871). Also: nearly all actives have a fitted effect of over 45% in size. Also: potency is read from the fitted curve at half-maximal effect. As to cytotoxicity increase: % is scaled to controls: 0 for no effect and ±100 for the full control effect. Put shortly:
(§1)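 Seeding of HEK293 cells together with cytotoxicity dye preceded a 5 h incubation at 37 C/5% CO2. Test compounds in DMSO were then added and fluorescence monitored across 40 h.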

The nature of experiment [4]: qHTS assay to identify small molecule antagonists of the estrogen related receptor (ERR) signaling pathway from Tox21 library (AID 1224848). Also: potency is read from the fitted curve at half-maximal effect; nearly all actives have a fitted effect of over 50% in size. An outline of the steps:
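Reading was by luminescence 30 min after ONE-Glo addition. Before that, ERR cells at 2,000 per well had rested 6 h at 37 C/5% CO2 and then received pin-tooled compounds in DMSO for 18 h at 37 C.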

A short description of experiment [5]: qHTS assay to identify small molecule agonists of the estrogen related receptor (ERR) signaling pathway from Tox21 library (AID 1224849; calls by dose curve; also: % is scaled to controls: 0 for no effect and ±100 for the full control effect; nearly all actives have a fitted effect of over 15% in size). Conditions: ERR reporter cell line, ONE-Glo luciferase, 18 h; at 92.4 µM (top of the series) unless noted. Put shortly:
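Six hours post-seeding at 37 C/5% CO2, ERR cells receive DMSO-solubilised compounds; after 18 h at 37 C, ONE-Glo reagent is applied and luminescence recorded.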

Experiment [6] in a line: qHTS RealTime-Glo MT Cell Viability Assay in HEK293 cells - 32 hour (AID 1224868). Also: nearly all actives have a fitted effect of over 50% in size. Also: potency is read from the fitted curve at half-maximal effect. As to activity change, negative = cytotoxic: top concentration of the series differs between compounds; % is scaled to controls: 0 for no effect and ±100 for the full control effect. Put shortly: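 Homogeneous bioluminescent viability format in HEK293 cells (600 cells/well). Following 5 h at 37 C/5% CO2, 23 nL compound was pintooled; the signal was measured repeatedly during 40 h incubation.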
Experiment [7] can be described thus: A CellTox Green Cytotoxicity Assay to monitor cytotoxicity in HEK293 cells - 0 hour (AID 1224869). Put shortly: as §1
A short description of experiment [8]: qHTS assay to identify small molecule agonists of H2AX - cell viability counter screen (AID 1224847; calls by dose curve; also: nearly all actives have a fitted effect of over 30% in size; also: potency is read from the fitted curve at half-maximal effect). An outline of the steps: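 Cells plated first: CHO-K1, 1000 per well in 10% FBS medium, incubated overnight at 37C. Then 15-point compound titration added (final DMSO 0.76%) for 3 hr. Finally CellTiter-Glo added and luminescence read.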

Structures are written as SMILES. A number with no mark means an inactive call. Records with an inconclusive call do not appear. Active and inactive are the calls of the source. Unless noted, calls follow the shape of the dose curve; as a rule, active = well fitted curve in the direction sought with a large enough effect in the repeat runs; inconclusive = weak or mixed curves; inactive = no such curve, though single readings can be large; an effect the other way counts as inactive or inconclusive.

With `C=CC(=O)OCC(CO)(COCC(COC(=O)C=C)(COC(=O)C=C)COC(=O)C=C)COC(=O)C=C`, the values for the Potency in experiment [1], in experiment [2] and in experiment [3] were 4.31 µM (active), 4.31 µM (active) and 27.2 µM (active), respectively.
As for `Cc1ccc(O)c2ncccc12`, in experiment [4], the Potency is 18.8 µM (active). For the same molecule, in experiment [5], the activity change, positive = activation is -58.3% [at 42.5 µM]. Besides, the Potency entry in experiment [1], in experiment [6], in experiment [7] and in experiment [2] was “inactive” in each case.
`[O-][n+]1ccccc1SSc1cccc[n+]1[O-]`: the Potency in experiment [4] is 0.259 µM (active); in experiment [1], 0.208 µM (active); in experiment [6] it was 1.31 µM (active); in experiment [2], 0.165 µM (active). In addition, the activity change, positive = activation in experiment [5] is -64% [at 19 µM].
As for `CCc1oc2ccccc2c1C(=O)c1cc(Br)c(O)c(Br)c1`, the Potency entry in experiment [1], in experiment [7], in experiment [2] and in experiment [3] was “inactive” each time.
`NC(=O)C1(N2CCCCC2)CCN(CCCN2c3ccccc3CCc3ccc(Cl)cc32)CC1`: the Potency was 55.2 µM (active) in experiment [8]; 23.9 µM (active) in experiment [1]; 21.3 µM (active) in experiment [6]; 23.9 µM (active) in experiment [2]; 26.8 µM (active) in experiment [3]. Besides, in experiment [7], the Potency entry was “inactive”.
As for `COc1cccc2c1C(=O)c1c(O)c3c(c(O)c1C2=O)C[C@@](O)(C(=O)CO)C[C@@H]3O[C@H]1C[C@H](N)[C@H](O[C@@H]2CCCCO2)[C@H](C)O1`, the Potency in experiment [4] is 4.22 µM (active); in experiment [1], 2.13 µM (active); in experiment [6], 0.239 µM (active); in experiment [2], 1.9 µM (active). Further, in experiment [5], the activity change, positive = activation was -55.4% [at 42.5 µM]. The Potency result in experiment [7] and in experiment [3] was “inactive” each time.
For the molecule `O=C(Nc1cccc(C(F)(F)F)c1)c1cc(Br)cc(Br)c1O`, the Potency in experiment [8] was 16 µM (active); in experiment [6], 4.36 µM (active); in experiment [2] it was 21.9 µM (active). Moreover, the Potency result in experiment [7] is “inactive”.
Turning to `O=C(OC[C@H]1O[C@@H](OC(=O)c2cc(O)c(O)c(OC(=O)c3cc(O)c(O)c(O)c3)c2)[C@H](OC(=O)c2cc(O)c(O)c(OC(=O)c3cc(O)c(O)c(O)c3)c2)[C@@H](OC(=O)c2cc(O)c(O)c(OC(=O)c3cc(O)c(O)c(O)c3)c2)[C@@H]1OC(=O)c1cc(O)c(O)c(OC(=O)c2cc(O)c(O)c(O)c2)c1)c1cc(O)c(O)c(OC(=O)c2cc(O)c(O)c(O)c2)c1`, in experiment [8], the Potency result is “inactive”. Further, in experiment [5], the activity change, positive = activation is -16% [at 19 µM]. For the same molecule, in experiment [6], the activity change, negative = cytotoxic is -17.3% [at 15.8 µM]. Besides, the cytotoxicity increase in experiment [3] was -40.6% [at 15.8 µM].
As to `O=C(O)c1cc(O)c2c(c1)C(=O)c1cccc(O)c1C2=O`, the Potency result in experiment [8], in experiment [1], in experiment [6], in experiment [7], in experiment [2] and in experiment [3] was “inactive” in each case.
Regarding `CCN(CC)CCCC(C)Nc1c2ccc(Cl)cc2nc2ccc(OC)cc12` (configuration not stated), the Potency entry in experiment [8] and in experiment [7] was “inactive” in each case. Also, the Potency in experiment [1] is 6.74 µM (active); in experiment [6], 2.68 µM (active); in experiment [2], 5.35 µM (active).
With `CCCCCCCCCCCC(=O)NCCCN(C)C`, the Potency in experiment [8] is 101 µM (active); in experiment [1] it was 43.6 µM (active); in experiment [6], 38.9 µM (active); in experiment [2], 38.9 µM (active); in experiment [3], 49 µM (active). In addition, the Potency result in experiment [7] was “inactive”.
With `CCCCN(CCCC)c1ccc(C(=O)c2ccccc2C(=O)O)c(O)c1`, in experiment [4], the Potency was 55 µM (active). Also, the activity change, positive = activation in experiment [5] is -39.4%. Besides, the Potency result in experiment [1], in experiment [6], in experiment [7] and in experiment [2] was “inactive” in each case.
As to `N=C1N=C(N)c2ccccc21`, the Potency in experiment [6] is 24.5 µM (active). Moreover, the Potency result in experiment [7] and in experiment [3] was “inactive” in each case.
`CCCCCCCCCCCCCC[P+](CCCC)(CCCC)CCCC` (tested in a mixture with another compound): the Potency is 3.6 µM (active) in experiment [8], 19.6 µM (active) in experiment [1], 0.553 µM (active) in experiment [6] and 19.6 µM (active) in experiment [2]. Moreover, in experiment [7], the Potency result is “inactive”.
As for `O=C1CCCCCN1SSN1CCCCCC1=O`, the results for the Potency in experiment [4] and in experiment [3] were 54.5 µM (active) and 49 µM (active), respectively. In addition, the activity change, positive = activation in experiment [5] was -43.7%. The Potency entry in experiment [6] and in experiment [7] was “inactive” each time.
On to `O=CC=C(c1ccccc1)c1ccccc1`, for which the Potency entry in experiment [1] and in experiment [2] was “inactive” throughout. Also, in experiment [6], the Potency is 17.5 µM (active).
In the case of `O=C1c2c(O)ccc(Nc3ccc(CCO)cc3)c2C(=O)c2c([N+](=O)[O-])ccc(O)c21`, the Potency entry in experiment [6], in experiment [7], in experiment [2] and in experiment [3] was “inactive” in each case.
